Assay results as given in paper PMC4552634, “A New Set of Chemical Starting Points with Plasmodium falciparum Transmission-Blocking Potential for Antimalarial Drug Discovery” (PLoS ONE, 2015).
Hit rate of the full screen: of about 13,000 compounds, about 3,200 (25%) showed an effect of 50% or more. The list shows a part of the results.

system: P. falciparum stage V gametocytes; parameters: BacTiter-Glo ATP luminescence viability of purified stage V gametocytes in 384-well plates, per cent inhibition versus DMSO; settings: 48 h, 5 µM; inhibitor

SMILES	% Inhibition
O=c1cc(NCCCNCc2ccccc2-c2ccccc2)[nH]c2ccccc12 [TCMDC-139450]	-0.2545%
Cc1ccc(C(C)C)cc1CON1C(N)=NC(N)=NC1(C)C [TCMDC-131323]	26.53%
Cc1cc(N[C@@H](CC(C)C)C(=O)NCCc2ccccc2)nc(NCCc2cccs2)n1 [TCMDC-134816]	67%
O=C(Cc1ccccc1)NC(c1ccc(Cl)cc1)c1ccc2cccnc2c1O (stereo not shown) [TCMDC-124427]	70.3%
O=C1c2ccccc2C(=O)N1CCOc1c(Br)cc(Br)cc1CNCCCNc1cc(=O)c2ccccc2[nH]1 [TCMDC-140115]	-3.219%
O=C(NC1CCC1)C1CCN(C(c2ccccc2)c2cc(F)cc(F)c2)CC1 (stereo not shown) [TCMDC-135514]	-3.594%
Cc1cccc2[nH]c(-c3cccc(-c4cccc(NC(=O)NCc5ccccc5)c4)c3)nc12 [TCMDC-133159]	13.2%
CCc1[nH]nc(C(=O)NC2CCN(CC3(c4ccc(OC)cc4)CCCCC3)CC2)c1C [TCMDC-124840]	100.4%
CN(c1ccc2c(c1)nc(NCc1ccccc1)n2C)c1ccnc(Nc2ccc(CS(C)(=O)=O)cc2)n1 [TCMDC-138740]	25.8%
O=C(C=Cc1ccc(Cl)c(Cl)c1)NCCCCCN1CCCC(CCCNC(=O)C2CC2c2ccccc2)C1 (stereo not shown) [TCMDC-139578]	25.82%
O=C(/C=C/c1ccc(Cl)c(Cl)c1)NCCCCCN1CCCN(C(=O)Nc2ccc(Cl)cc2)CC1 [TCMDC-135748]	-7.449%
CCOc1cc(C(=O)NCc2cccc(C(F)(F)F)c2)ccc1-c1nc2ccc(Cl)cc2[nH]1 [TCMDC-140902]	11.85%
Cc1cc(NC(=O)c2cc(Br)ccc2Cl)n(-c2nc(C)c(C)c(=O)[nH]2)n1 [TCMDC-124938]	58.54%
CCCCCC(=O)N1CCOC(CCN2CCC(c3ccccc3)CC2)(c2ccc(Cl)c(Cl)c2)C1 (stereo not shown) [TCMDC-135328]	-33.56%
c1ccc(COc2ccc(Nc3ncnc4ccc(-c5ccc(CN6CCSCC6)o5)cc34)cc2)cc1 [TCMDC-138242]	13.7%
Cc1cc2cc(-c3ccc(CN)cc3)ccc2nc1N [TCMDC-137774]	101.7%
Cn1ncc2c3c(CCN4CCC(NCc5cc6c(cn5)OCCO6)CC4)c(Cl)cnc3ccc21 [TCMDC-136008]	9.388%
O=C(/C=C/c1ccc(Cl)c(Cl)c1)NCCCCCN1CCC(NC(=O)Nc2ccc(F)c(Cl)c2)CC1 [TCMDC-135720]	-54.39%
CN(C)C(=O)c1cc(CNCc2ccccc2)ccc1-c1cccc(CNCc2ccc(-c3ccccc3)cc2)c1 [TCMDC-139617]	33.8%
O=C(c1cc(-c2ccccc2)n[nH]1)N1CCN(S(=O)(=O)c2ccc(Cl)s2)CC1 [TCMDC-124697]	44.38%
CC1(C)CN2CCCC2c2cc(NC(=O)/C=C/c3ccccc3Cl)ccc21 (stereo not drawn) [TCMDC-139348]	26.85%
CC(Cc1ccc(NC(=O)c2ccc(CNCc3ccccc3)cc2)cc1)N(CCc1cccc(Cl)c1)C(=O)OC(C)(C)C (stereo not shown) [TCMDC-139859]	-24.54%

SMILES	% Inhibition
CCCN(CCCCCCN(CCC)CCc1ccc(O)c(O)c1)CCc1ccc(O)cc1 [TCMDC-131259]	-3.325%
CC(=O)N1c2ccccc2C(C)=CC1(C)C [TCMDC-123928]	-1.243%
Cc1ncc(CN2CCC(C(=O)Nc3ccc(-c4nc5ccccc5o4)cc3)CC2)s1 [TCMDC-124675]	0.01985%
c1ccc(Oc2ccc(Nc3ccnc4ccc(-c5ccccn5)cc34)cc2)cc1 [TCMDC-138118]	-22.81%
Cc1ccc2nc(-c3ccccc3Nc3ccnc4cc(-c5nccs5)ccc34)[nH]c2c1 [TCMDC-138345]	108.2%
COc1ccc(Nc2nc(C)cc(NC3CCCC3)n2)cc1 [TCMDC-133465]	24.25%
COc1cc(CCN(C)Cc2ccc(OC)c(OC)c2)ccc1NC(=O)c1cccc2c(=O)c3cccc(F)c3[nH]c12 [TCMDC-131854]	37.94%
COc1ccc(OCCCCON2C(N)=NC(N)=NC2(C)C)cc1 [TCMDC-131732]	29.82%
N#Cc1cccc(NC(=O)Nc2cccc(OC3CCN(Cc4ccccc4)CC3)c2)c1 [TCMDC-139545]	11.02%
Cc1cc(N(C)C)nc(Nc2ccc(NC(=O)COc3ccccc3)cc2)n1 [TCMDC-124975]	-15.54%
CC(Cc1ccc(S(=O)(=O)N(C(C)C)C(C)C)cc1)NCC(O)c1cccc(C(F)(F)F)c1 (stereo not shown) [TCMDC-131526]	19.58%
CN1CCC(NCc2ccc(-c3ccc(Cl)cc3)cc2)CC1 [TCMDC-141355]	54.41%
NC(N)=Nc1ccc(NC(=O)Nc2ccc(N=C(N)N)cc2)cc1 [TCMDC-137208]	-16.48%
CCc1nnc2sc(-c3cccc(NC(=O)c4ccc(C)c([N+](=O)[O-])c4)c3)nn12 [TCMDC-125124]	-17.45%
CCN(CC)CCN1C(=O)c2oc3ccc(Cl)cc3c(=O)c2C1c1ccc(SC)cc1 (stereo not shown) [TCMDC-124623]	3.621%
CC(=O)Nc1ccc(CN2CCN(C(c3ccc(F)cc3)c3ccc(F)cc3)CC2)cc1 [TCMDC-124045]	16.43%
CN(C)Cc1ccc(-c2ccc3ccnc(N)c3c2)cc1 [TCMDC-136790]	60.33%
CN1CCN(CC2(Nc3nccc(NCc4ccc(Cl)cc4Cl)n3)CCCCC2)CC1 [TCMDC-135114]	73.23%
CCCCOC(=O)[C@H](CCC)NC(=O)c1ccc(NS(=O)(=O)c2ccc3nc(N)[nH]c(=O)c3c2)cc1 [TCMDC-137698]	14.55%
CC1CCc2sc(-c3nnc(SC(C)C(=O)NC4CC4)o3)cc2C1 (stereo not drawn) [TCMDC-124866]	6.4%
O=C(Nc1ccc(Cn2ncc(N3CCNCC3)c(Cl)c2=O)cc1)Nc1ccc(-c2ccccc2)cc1 [TCMDC-141922]	-25.28%
